This is an account of results in ChEMBL document CHEMBL1961873, “Compounds: GSK PKIS; Assays: Nanosyn kinase panel” (2012).

Assay [1] concerns the target Mitogen-activated protein kinase kinase kinase kinase 4 (Homo sapiens) (UniProt O95819). Particulars: at 1 µM.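 Further: reported figure is an averaged inhibition value.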
In assay [2] the target is Dual specificity mitogen-activated protein kinase kinase 1 (Homo sapiens) (UniProt Q02750). As to conditions: at 0.1 µM.
Assay [3] shares this target. As to conditions: at 1 µM.
In assay [4] the target is Misshapen-like kinase 1 (Homo sapiens) (UniProt Q8N4C8). As to conditions: at 0.1 µM.
For assay [5] the target is unchanged. As to conditions: at 1 µM.
Assay [6] concerns the target T1, Serine/threonine-protein kinase 4 (Homo sapiens) (UniProt Q13043).
T1 sequence (whole entry): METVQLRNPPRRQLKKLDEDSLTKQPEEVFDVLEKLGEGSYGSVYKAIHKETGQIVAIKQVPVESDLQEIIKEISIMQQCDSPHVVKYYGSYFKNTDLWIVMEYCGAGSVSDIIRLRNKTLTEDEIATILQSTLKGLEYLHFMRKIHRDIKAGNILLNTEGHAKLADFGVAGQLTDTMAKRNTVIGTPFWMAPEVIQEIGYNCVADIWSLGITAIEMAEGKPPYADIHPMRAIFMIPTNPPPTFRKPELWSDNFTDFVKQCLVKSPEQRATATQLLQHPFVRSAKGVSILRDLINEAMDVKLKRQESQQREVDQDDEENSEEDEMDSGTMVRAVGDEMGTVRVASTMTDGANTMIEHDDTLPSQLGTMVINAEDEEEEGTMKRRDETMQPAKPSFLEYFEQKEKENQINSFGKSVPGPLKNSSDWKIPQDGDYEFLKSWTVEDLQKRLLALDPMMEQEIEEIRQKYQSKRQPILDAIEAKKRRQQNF
Particulars: at 0.1 µM.

Assay [7] addresses T1, Serine/threonine-protein kinase 4 (Homo sapiens). Particulars: at 1 µM.
Assay [8] concerns the target T2, Serine/threonine-protein kinase 3 (Homo sapiens) (UniProt Q13188).
T2 sequence (whole entry): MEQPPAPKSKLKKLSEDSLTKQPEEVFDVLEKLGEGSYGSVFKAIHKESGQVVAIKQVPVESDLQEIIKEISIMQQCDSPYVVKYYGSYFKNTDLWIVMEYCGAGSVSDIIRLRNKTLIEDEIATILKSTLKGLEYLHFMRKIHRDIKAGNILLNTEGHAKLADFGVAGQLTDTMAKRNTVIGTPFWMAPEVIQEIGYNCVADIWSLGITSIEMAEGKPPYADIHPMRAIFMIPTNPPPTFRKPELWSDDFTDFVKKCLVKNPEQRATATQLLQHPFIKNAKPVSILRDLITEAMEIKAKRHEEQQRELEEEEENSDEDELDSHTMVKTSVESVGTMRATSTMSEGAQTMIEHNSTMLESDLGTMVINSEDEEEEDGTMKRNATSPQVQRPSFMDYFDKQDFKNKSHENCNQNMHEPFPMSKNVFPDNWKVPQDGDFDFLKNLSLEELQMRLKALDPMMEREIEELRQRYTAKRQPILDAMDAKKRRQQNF
As to conditions: at 0.1 µM.

The target in assay [9] is T2, Serine/threonine-protein kinase 3 (Homo sapiens). As to conditions: at 1 µM.
Assay [10] concerns the target Serine/threonine-protein kinase 26 (Homo sapiens) (UniProt Q9P289). Particulars: at 0.1 µM.

Structures are written as SMILES.

Chain of Misshapen-like kinase 1 (Homo sapiens) (Q8N4C8 whole entry, looked up): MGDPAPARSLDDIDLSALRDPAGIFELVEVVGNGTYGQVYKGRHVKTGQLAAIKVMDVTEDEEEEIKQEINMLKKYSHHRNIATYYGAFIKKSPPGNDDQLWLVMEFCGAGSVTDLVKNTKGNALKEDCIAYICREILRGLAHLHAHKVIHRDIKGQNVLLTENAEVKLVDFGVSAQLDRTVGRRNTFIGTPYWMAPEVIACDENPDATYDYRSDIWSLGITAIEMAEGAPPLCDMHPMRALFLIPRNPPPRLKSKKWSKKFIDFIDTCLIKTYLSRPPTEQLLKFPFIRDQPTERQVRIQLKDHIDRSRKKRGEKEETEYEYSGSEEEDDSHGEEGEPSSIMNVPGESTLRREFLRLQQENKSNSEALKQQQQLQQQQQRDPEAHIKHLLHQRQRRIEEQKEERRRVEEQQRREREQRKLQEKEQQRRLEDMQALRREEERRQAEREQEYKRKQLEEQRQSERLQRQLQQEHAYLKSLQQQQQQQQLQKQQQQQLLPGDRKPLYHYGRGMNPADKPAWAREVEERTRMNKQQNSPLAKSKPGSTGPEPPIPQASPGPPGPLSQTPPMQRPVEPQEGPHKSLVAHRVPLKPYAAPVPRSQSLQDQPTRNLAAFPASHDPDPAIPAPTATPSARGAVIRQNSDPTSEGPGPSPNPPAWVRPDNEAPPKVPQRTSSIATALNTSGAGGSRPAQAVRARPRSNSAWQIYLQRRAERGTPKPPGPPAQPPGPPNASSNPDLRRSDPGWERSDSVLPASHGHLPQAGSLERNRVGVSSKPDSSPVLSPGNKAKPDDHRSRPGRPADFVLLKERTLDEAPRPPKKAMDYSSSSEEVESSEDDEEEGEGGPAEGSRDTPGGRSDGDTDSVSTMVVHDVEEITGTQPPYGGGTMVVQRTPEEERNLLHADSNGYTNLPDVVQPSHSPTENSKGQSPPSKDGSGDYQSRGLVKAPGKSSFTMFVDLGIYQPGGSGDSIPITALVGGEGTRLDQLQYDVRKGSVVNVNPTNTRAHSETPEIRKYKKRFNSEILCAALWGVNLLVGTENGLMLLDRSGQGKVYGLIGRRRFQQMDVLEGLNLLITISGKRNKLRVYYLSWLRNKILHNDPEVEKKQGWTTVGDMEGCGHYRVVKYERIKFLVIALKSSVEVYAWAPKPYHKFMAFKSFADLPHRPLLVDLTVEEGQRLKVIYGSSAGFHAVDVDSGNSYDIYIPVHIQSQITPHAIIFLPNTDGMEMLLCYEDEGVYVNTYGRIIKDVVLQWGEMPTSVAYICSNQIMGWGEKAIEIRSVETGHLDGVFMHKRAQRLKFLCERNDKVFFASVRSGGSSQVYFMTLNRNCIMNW
Chain of Dual specificity mitogen-activated protein kinase kinase 1 (Homo sapiens) (Q02750 whole entry): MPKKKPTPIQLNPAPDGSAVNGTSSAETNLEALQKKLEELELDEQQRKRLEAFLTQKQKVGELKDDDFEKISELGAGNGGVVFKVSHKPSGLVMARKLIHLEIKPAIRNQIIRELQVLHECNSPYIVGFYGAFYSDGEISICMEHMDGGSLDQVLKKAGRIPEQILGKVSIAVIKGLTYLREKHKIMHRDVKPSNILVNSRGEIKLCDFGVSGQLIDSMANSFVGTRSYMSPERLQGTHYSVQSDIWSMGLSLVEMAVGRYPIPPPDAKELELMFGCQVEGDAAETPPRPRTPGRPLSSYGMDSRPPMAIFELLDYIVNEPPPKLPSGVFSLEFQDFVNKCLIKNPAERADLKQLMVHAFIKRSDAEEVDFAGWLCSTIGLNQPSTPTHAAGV
Chain of Serine/threonine-protein kinase 26 (Homo sapiens) (Q9P289 2-416 limits assumed): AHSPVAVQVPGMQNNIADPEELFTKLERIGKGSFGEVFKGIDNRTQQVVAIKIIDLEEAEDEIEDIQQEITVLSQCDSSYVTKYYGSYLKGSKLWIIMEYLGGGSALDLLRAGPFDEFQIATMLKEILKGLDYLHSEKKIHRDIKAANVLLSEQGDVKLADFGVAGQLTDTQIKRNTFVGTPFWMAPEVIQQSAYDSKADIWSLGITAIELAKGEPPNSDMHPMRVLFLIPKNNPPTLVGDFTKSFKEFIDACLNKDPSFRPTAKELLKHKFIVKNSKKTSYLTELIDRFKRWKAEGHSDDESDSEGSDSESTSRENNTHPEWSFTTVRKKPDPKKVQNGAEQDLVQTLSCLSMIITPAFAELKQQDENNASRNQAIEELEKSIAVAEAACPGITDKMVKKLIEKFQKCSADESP
Chain of Mitogen-activated protein kinase kinase kinase kinase 4 (Homo sapiens) (O95819 2-1239 limits assumed): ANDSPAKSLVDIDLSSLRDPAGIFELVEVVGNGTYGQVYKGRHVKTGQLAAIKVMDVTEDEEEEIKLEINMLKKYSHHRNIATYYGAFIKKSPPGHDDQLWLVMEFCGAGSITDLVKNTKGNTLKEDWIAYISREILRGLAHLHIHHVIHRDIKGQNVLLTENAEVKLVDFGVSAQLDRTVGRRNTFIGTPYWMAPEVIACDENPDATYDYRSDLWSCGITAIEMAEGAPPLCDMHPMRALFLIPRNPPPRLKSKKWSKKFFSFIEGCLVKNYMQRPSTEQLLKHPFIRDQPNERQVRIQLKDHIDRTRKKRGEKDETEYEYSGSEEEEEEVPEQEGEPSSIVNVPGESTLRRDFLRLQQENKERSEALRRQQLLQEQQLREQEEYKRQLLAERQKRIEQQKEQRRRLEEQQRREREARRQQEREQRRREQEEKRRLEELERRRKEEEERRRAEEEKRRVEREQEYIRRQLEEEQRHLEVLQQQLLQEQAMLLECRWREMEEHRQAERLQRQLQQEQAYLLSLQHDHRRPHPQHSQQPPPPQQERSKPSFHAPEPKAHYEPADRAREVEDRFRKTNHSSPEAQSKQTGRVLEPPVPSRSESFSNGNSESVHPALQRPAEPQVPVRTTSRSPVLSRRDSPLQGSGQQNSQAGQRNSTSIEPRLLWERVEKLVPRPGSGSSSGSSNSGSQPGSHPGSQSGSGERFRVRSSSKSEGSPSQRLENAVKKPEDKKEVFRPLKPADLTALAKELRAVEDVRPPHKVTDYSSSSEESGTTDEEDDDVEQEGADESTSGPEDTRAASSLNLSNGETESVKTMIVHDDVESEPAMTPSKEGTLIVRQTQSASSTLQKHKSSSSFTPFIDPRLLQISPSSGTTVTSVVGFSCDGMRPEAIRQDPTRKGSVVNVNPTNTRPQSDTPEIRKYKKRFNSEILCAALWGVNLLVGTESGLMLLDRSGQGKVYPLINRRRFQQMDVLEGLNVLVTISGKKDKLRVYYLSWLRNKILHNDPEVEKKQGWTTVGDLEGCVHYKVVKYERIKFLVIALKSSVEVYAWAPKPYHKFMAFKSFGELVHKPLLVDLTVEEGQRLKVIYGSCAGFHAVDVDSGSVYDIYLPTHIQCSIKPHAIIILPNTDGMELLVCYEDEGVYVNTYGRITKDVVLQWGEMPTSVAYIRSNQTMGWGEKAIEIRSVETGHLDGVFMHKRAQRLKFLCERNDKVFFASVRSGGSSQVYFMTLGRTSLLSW

As for `CCN1CCC(CC(=O)Nc2n[nH]c3nc(-c4cccs4)c(Br)cc23)CC1`, the inhibition (in general, the drop in the measured response relative to a control, in per cent) is 9.82% in assay [1]; -3.83% in assay [2]; -4.66% in [3]; -1.72% in assay [4]; 5.84% in [5]; -4.72% in assay [6]. In addition, the inhibition in assay [7] was -4.38%; in assay [8], -4.72%; in [9], -2.74%; in assay [10] it was 2.05%.
For `COc1cc2c(cc1Nc1nc(N3CCc4ccccc43)c3cc[nH]c3n1)N(C(=O)CN(C)C)CC2`, the inhibition is 2.27% in assay [1]; 1.49% in assay [2]; 2.14% in assay [3]; 3.79% in [4]; -0.01% in [5]; 5.66% in assay [6]. Moreover, the inhibition is 6.86% in assay [7], 6.28% in assay [8], 5.22% in assay [9] and -0.61% in assay [10].
As to `O=C1NC(=O)C(N2CCc3ccccc32)=C1c1ccc(Cl)cc1`, the inhibition worked out at 9.97% in [1]; 5.02% in assay [2]; 5.22% in assay [3]; 5.14% in assay [4]; 10.3% in [5]; 6.36% in assay [6]. The inhibition in assay [7] was 7.67%; in assay [8], 6.26%; in [9], 7.91%; in assay [10], -1.31%.
Regarding `CCn1c(-c2nonc2N)nc2ccncc21`, the inhibition amounted to 3.87% in [1]; 2.48% in assay [2]; 1.41% in [3]; 3.12% in assay [4]; 3.29% in assay [5]; 2.91% in assay [6]. Also, the inhibition in [7] was 1.83%; in assay [8] it was 3.05%; in assay [9], 1.74%; in assay [10] it was 1.67%.
For the compound `Nc1nc(-c2ccc3c(c2)C(=Cc2cc(Br)c(O)c(Br)c2)C(=O)N3)cs1`, the inhibition was 75.3% in [1]; -1.03% in assay [2]; -1.25% in [3]; 10.2% in [4]; 56.9% in assay [5]; -2.22% in assay [6]. The inhibition is 9.55% in assay [7], -2.3% in [8], 12.2% in assay [9] and 0.73% in assay [10].
For `COc1cc(C)c(NC(=O)CN(C)C)cc1Nc1nc(Nc2cccc(F)c2C(N)=O)c2cc[nH]c2n1`, the inhibition in [1] was found to be 17.8%; in [2], 3.12%; in assay [3], 6.41%; in assay [4], 3.15%; in assay [5], 13.8%; in [6], 4.73%. For the same compound, the inhibition in assay [7] amounted to 17.7%; in assay [8], 5.85%; in assay [9], 7.94%; in assay [10], 0.41%.
Take `COc1ccc(-c2coc3ncnc(N)c23)cc1`: the inhibition in assay [1] was 10.2%; in [2], 5.34%; in assay [3], 5.29%; in [4] it was 12.5%; in assay [5], 8.75%; in [6], 7.11%. Besides, the inhibition was 8.23% in [7], 6.08% in assay [8], 6.94% in [9] and -0.2% in [10].
As for `CN1CCC(C(=O)Nc2n[nH]c3nnc(-c4ccccc4)cc23)CC1`, the inhibition in [1] is 14.1%; in assay [2], 6.89%; in assay [3], 5.56%; in [4], 6.64%; in assay [5], 14.6%; in [6], 4.72%. Also, the inhibition in assay [7] was 13%; in assay [8], 5.88%; in [9], 9.3%; in assay [10], -0.64%.
For `Cc1cccc(-c2n[nH]cc2-c2ccc3ncccc3n2)n1`, the inhibition was 30.9% in assay [1]; 1.75% in [2]; 1.88% in [3]; 4.05% in assay [4]; 19.5% in assay [5]; -0.22% in assay [6]. Further, the inhibition in assay [7] was 0.4%; in assay [8], -0.46%; in assay [9] it was 0.93%; in assay [10] it was -1.15%.
`CCc1cccc(NC(=O)Nc2ccc(Oc3ccc4nc(NC(=O)OC)[nH]c4c3)cc2)c1`: the inhibition stood at 3.37% in [1]; 1.28% in [2]; 1.44% in [3]; 3.46% in [4]; 3.01% in [5]; 3.69% in [6]. The inhibition was 8.88% in [7], 5.1% in [8], 4.89% in assay [9] and 2.48% in assay [10].
For `COc1cc2ncn(-c3cc(O[C@H](C)c4ccccc4Cl)c(C(N)=O)s3)c2cc1OC`, the inhibition worked out at 18.6% in [1]; 4.68% in [2]; 4.4% in [3]; 5.71% in assay [4]; 16.9% in assay [5]; 40.3% in assay [6]. Besides, the inhibition in [7] is 77%; in [8], 34.7%; in assay [9], 73.8%; in assay [10], -3.36%.
As to `NS(=O)(=O)c1cccc(-c2ccc3c(NC(=O)C4CC4)n[nH]c3c2)c1`, the inhibition in [1] is 10%; in [2] it was -1.43%; in assay [3], 2.83%; in assay [4], 1.11%; in assay [5], 8.09%; in assay [6], -3.97%. Also, the inhibition in assay [7] was -4.72%; in assay [8] it was -3.79%; in [9] it was -2.35%; in assay [10], 0%.
Take `COc1cc2ncn(-c3cc(OCc4ccccc4Cl)c(C(N)=O)s3)c2cc1OC`: the inhibition in assay [1] was 56.6%; in [2], 2.14%; in [3], 2.16%; in assay [4], 10.9%; in [5], 51%; in assay [6] it was 7.11%. The inhibition in assay [7] came out at 46.2%; in assay [8], 6.18%; in assay [9], 42.4%; in assay [10] it was 0.45%.
With `Cc1nn(C)c2cc(N(C)c3ccnc(Nc4cccc(S(N)(=O)=O)c4)n3)ccc12`, the inhibition in [1] was 84.1%; in assay [2], 3.83%; in assay [3] it was 4.09%; in assay [4], 44.2%; in [5] it was 83.8%; in assay [6] it was 1.85%. Moreover, the inhibition in [7] is 3.69%; in assay [8], 1.21%; in assay [9] it was 3.34%; in assay [10], -0.82%.
